Common to all, as to experiment: DAPPL (digital affinity profiling via proximity ligation, sequencing); 10 mM Tris-HCl pH 7.5, 50 mM NaCl, 1 mM DTT, 4% glycerol, room temperature, 30 min; GST-TFs on glutathione beads, 16-mer random dsDNA library, 0.1% formaldehyde crosslink after washing; high values mean tight binding
For assay [1], the target named is T1, FEV (Homo sapiens, UniProt Q99581 1-238).
T1 sequence: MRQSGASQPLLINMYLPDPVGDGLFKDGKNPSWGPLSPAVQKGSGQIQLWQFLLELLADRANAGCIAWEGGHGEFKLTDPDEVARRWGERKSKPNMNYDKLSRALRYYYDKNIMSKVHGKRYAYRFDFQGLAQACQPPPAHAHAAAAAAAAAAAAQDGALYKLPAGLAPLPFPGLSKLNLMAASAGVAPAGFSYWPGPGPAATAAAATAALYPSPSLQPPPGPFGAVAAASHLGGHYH
The following applies: protein: recombinant; tags: N-terminal GST; dsDNA, one strand shown. In a few lines: (§1)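 Human transcription factors fused to GST were expressed in yeast, captured on glutathione beads, given DNA barcodes and pooled with a GST-only negative control. Pools were incubated with 200 nmole of a 16-mer random double-stranded DNA library in Tris/NaCl/DTT/glycerol buffer at room temperature for 30 min. They were then washed, crosslinked with 0.1% formaldehyde, proximity-ligated (BsaI/T4 ligase, 1 h, 37 °C), PCR-amplified and sequenced on an Illumina NextSeq500. Binding signal is each 6-mer's read frequency for a factor divided by its frequency for the GST control.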

The target in assay [2] is ETV5 (Homo sapiens, UniProt P41161 1-510). The following applies: protein: recombinant; tags: N-terminal GST; dsDNA, one strand shown. Put shortly:
as §1

For assay [3], the target named is HSF1 (Homo sapiens, UniProt Q00613 1-529). As to conditions: protein: recombinant; tags: N-terminal GST; chain copies: 3; dsDNA, one strand shown. Put shortly: as §1
Assay [4] has as its target T2, SPIC (Homo sapiens, UniProt Q8N5J4 1-248).
T2 sequence: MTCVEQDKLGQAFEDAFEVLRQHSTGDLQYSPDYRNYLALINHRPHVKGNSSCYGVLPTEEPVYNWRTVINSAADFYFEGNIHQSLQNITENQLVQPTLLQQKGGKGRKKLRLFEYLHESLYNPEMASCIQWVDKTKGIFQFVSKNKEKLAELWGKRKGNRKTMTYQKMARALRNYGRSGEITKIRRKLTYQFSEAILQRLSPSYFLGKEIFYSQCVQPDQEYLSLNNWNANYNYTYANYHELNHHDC
The following applies: protein: recombinant; tags: N-terminal GST; dsDNA, one strand shown. Put shortly: as §1

The target in assay [5] is ELF4 (Homo sapiens, UniProt Q99607 1-663). As to conditions: protein: recombinant; tags: N-terminal GST; dsDNA, one strand shown. Put shortly: as §1
The target of assay [6] is T3, ELK4 (Homo sapiens, UniProt P28324-2 1-405).
T3 sequence: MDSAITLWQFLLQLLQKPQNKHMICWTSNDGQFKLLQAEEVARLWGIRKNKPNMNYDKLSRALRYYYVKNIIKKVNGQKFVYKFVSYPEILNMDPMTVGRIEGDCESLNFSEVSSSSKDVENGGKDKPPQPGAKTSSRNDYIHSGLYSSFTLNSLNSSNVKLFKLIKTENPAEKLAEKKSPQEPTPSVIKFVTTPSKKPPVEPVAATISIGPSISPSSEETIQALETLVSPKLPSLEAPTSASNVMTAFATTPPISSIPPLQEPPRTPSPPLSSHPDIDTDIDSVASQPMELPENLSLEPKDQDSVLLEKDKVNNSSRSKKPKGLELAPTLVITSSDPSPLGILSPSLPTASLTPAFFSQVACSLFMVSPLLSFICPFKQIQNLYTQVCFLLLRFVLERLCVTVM
As to conditions: protein: recombinant; tags: N-terminal GST; dsDNA, one strand shown. In a few lines:
as §1

For assay [7], the target named is T4, ETV2 (Homo sapiens, UniProt O00321 1-342).
T4 sequence: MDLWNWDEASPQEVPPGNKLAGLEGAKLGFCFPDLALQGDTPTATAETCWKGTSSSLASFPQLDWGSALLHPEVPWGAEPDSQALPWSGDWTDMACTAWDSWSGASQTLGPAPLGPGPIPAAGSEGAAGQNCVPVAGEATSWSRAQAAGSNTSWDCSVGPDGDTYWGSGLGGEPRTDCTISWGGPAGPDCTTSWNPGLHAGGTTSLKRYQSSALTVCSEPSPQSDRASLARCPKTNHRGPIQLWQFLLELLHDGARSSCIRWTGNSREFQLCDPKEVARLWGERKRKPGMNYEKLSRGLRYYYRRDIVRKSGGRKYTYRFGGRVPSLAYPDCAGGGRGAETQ
As to conditions: protein: recombinant; tags: N-terminal GST; dsDNA, one strand shown. In a few lines:
as §1

Assay [8] concerns the target T5, ELF3 (Homo sapiens, UniProt P78545 1-371).
T5 sequence: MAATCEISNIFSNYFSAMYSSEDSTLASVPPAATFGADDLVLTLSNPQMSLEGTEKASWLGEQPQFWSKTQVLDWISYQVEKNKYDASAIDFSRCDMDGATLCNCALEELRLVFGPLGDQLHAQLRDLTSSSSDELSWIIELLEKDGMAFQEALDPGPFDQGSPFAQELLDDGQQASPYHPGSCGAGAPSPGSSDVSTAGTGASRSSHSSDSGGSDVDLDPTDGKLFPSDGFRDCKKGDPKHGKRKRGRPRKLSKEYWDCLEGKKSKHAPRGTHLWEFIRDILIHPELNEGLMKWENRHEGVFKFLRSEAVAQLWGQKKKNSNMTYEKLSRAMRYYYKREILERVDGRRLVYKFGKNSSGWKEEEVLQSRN
As to conditions: protein: recombinant; tags: N-terminal GST; dsDNA, one strand shown. Put shortly:
as §1

Assay [9] has as its target CRX (Homo sapiens, UniProt O43186 1-299). The following applies: protein: recombinant; tags: N-terminal GST; dsDNA, one strand shown. Put shortly:
as §1

Assay [10] addresses ETV1 (Homo sapiens, UniProt P50549 1-477). The following applies: protein: recombinant; tags: N-terminal GST; dsDNA, one strand shown. Put shortly:
as §1

The target in assay [11] is T6, ERF (Homo sapiens, UniProt P50548 1-548).
T6 sequence: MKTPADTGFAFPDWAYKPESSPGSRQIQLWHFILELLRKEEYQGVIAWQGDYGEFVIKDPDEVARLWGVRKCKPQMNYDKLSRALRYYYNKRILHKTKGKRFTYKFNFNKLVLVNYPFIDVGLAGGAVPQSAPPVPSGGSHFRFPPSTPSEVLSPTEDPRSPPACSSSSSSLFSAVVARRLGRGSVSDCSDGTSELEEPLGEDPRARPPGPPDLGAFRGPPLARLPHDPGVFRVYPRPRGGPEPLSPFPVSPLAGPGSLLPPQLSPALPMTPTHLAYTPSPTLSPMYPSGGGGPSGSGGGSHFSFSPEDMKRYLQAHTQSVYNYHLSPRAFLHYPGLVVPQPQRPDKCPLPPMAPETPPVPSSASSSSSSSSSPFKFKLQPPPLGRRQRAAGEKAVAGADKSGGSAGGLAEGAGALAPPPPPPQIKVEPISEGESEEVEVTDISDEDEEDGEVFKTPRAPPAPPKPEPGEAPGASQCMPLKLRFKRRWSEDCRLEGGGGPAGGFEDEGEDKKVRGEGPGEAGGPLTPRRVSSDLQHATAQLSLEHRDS
The following applies: protein: recombinant; tags: N-terminal GST; dsDNA, one strand shown. In a few lines:
as §1

In assay [12] the target is T7, ETV3L (Homo sapiens, UniProt Q6ZN32 1-361).
T7 sequence: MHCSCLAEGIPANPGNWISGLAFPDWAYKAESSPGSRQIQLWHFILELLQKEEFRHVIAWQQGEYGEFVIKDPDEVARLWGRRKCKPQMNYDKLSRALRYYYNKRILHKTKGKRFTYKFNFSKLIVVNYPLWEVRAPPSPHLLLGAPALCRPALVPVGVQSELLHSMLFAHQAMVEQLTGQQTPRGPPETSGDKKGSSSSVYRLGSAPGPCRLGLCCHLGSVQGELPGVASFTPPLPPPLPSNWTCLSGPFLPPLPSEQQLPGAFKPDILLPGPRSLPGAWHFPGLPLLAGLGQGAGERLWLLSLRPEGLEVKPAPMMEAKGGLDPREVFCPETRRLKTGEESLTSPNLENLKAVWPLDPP
As to conditions: protein: recombinant; tags: N-terminal GST; dsDNA, one strand shown. Put shortly: as §1

Assay [13] deals with T8, ETS2 (Homo sapiens, UniProt P15036 1-469).
T8 sequence: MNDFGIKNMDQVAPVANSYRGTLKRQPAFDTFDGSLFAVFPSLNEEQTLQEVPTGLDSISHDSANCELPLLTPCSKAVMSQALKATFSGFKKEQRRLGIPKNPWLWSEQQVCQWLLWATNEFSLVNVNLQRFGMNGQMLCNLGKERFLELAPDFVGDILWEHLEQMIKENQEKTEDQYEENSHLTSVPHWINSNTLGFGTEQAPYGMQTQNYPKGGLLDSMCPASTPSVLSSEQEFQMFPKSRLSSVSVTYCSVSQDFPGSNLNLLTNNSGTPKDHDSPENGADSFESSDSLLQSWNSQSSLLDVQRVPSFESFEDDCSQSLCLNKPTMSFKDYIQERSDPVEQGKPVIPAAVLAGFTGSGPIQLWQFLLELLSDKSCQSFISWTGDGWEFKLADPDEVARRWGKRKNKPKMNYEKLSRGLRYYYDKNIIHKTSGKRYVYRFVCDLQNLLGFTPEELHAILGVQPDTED
As to conditions: protein: recombinant; tags: N-terminal GST; dsDNA, one strand shown. In a few lines:
as §1

Assay [14] deals with T9, SPDEF (Homo sapiens, UniProt O95238 1-335).
T9 sequence: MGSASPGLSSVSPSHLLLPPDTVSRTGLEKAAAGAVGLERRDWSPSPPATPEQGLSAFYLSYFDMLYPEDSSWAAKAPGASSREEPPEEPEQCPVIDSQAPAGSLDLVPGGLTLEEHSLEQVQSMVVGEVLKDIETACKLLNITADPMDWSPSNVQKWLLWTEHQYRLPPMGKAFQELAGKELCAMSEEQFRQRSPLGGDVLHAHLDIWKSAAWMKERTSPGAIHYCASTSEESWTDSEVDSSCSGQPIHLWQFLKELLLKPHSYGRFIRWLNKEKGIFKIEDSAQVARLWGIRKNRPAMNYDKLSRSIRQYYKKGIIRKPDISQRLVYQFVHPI
As to conditions: protein: recombinant; tags: N-terminal GST; dsDNA, one strand shown. Put shortly: as §1

The target of assay [15] is T10, ETV7 (Homo sapiens, UniProt Q9Y603 1-341).
T10 sequence: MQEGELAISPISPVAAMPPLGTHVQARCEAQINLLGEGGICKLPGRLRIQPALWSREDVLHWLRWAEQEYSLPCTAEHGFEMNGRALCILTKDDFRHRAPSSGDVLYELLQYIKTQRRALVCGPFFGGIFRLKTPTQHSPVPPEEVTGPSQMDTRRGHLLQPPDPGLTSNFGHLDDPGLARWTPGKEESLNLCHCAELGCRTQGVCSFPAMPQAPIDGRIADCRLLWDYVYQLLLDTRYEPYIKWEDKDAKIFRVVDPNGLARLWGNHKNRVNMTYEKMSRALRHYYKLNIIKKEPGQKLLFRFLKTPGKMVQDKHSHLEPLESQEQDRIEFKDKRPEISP
As to conditions: protein: recombinant; tags: N-terminal GST; dsDNA, one strand shown. In a few lines:
as §1

Assay [16] has as its target T11, ELF5 (Homo sapiens, UniProt Q9UKW6-2 1-255).
T11 sequence: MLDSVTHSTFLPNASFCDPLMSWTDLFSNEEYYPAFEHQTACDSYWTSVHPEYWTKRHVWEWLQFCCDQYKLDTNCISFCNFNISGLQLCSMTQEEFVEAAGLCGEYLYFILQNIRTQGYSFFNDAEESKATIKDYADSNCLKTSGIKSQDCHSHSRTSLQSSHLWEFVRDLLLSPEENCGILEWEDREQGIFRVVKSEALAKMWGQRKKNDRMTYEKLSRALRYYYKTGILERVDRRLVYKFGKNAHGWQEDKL
As to conditions: protein: recombinant; tags: N-terminal GST; dsDNA, one strand shown. Put shortly:
as §1

The target in assay [17] is T12, ETV3 (Homo sapiens, UniProt P41162-2 1-143).
T12 sequence: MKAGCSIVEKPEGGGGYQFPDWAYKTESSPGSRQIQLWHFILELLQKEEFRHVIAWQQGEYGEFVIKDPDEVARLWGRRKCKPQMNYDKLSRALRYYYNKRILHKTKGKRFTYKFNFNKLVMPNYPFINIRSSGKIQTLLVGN
The following applies: protein: recombinant; tags: N-terminal GST; dsDNA, one strand shown. In a few lines: as §1

The target of assay [18] is ETV6 (Homo sapiens, UniProt P41212 1-452). The following applies: protein: recombinant; tags: N-terminal GST; dsDNA, one strand shown. Put shortly: as §1

The values that follow come from PMC7862700, “An all-to-all approach to the identification of sequence-specific readers for epigenetic DNA modifications on cytosine”.

Chain of HSF1 (Q00613 whole entry): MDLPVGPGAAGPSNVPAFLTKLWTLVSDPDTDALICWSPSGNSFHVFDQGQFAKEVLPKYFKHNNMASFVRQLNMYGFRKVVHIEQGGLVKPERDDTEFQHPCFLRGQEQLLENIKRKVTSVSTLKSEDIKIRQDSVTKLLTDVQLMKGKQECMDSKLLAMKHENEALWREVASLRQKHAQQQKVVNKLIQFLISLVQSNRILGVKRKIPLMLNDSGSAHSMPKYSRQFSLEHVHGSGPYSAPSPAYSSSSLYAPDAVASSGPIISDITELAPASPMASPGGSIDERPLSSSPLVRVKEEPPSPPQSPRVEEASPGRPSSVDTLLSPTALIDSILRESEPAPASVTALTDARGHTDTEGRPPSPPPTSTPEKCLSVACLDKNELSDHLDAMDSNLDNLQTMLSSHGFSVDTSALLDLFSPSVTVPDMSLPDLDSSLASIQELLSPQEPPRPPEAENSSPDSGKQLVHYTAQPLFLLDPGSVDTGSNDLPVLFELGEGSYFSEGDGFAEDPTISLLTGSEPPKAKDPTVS
Chain of CRX (O43186 whole entry): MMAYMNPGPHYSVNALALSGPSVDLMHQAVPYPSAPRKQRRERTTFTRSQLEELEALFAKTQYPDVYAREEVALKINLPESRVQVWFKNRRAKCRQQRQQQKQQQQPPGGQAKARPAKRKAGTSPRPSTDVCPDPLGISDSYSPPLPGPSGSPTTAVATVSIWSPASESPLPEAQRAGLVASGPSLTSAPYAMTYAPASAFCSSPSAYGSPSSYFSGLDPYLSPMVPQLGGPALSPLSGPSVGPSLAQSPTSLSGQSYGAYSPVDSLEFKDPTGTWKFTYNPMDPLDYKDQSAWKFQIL
Chain of ETV6 (P41212 whole entry): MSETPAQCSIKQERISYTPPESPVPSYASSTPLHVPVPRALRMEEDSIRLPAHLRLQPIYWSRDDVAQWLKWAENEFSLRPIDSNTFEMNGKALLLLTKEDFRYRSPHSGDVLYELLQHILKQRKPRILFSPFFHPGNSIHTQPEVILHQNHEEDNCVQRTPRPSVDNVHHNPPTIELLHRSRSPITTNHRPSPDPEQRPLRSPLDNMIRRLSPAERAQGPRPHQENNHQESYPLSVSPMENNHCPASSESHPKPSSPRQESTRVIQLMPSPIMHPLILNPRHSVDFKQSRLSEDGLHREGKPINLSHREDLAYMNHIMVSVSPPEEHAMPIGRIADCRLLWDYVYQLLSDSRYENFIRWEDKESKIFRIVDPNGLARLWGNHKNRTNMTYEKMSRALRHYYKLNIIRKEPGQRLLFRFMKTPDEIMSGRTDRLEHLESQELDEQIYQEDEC
Chain of ETV5 (P41161 whole entry): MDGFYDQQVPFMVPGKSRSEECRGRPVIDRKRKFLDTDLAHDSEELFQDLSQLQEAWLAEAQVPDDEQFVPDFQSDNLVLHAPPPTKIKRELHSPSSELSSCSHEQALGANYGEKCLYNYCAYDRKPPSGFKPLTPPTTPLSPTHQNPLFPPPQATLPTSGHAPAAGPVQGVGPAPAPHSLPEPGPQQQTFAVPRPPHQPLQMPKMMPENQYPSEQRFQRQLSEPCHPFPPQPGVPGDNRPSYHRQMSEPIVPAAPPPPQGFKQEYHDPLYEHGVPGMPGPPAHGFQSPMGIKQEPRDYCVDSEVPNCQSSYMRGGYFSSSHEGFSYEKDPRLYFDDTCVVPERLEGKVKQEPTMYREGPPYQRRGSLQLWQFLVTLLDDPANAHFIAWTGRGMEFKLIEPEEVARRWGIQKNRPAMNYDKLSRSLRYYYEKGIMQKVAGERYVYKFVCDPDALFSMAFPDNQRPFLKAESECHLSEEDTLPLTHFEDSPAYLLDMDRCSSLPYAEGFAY
Chain of ETV1 (P50549 whole entry): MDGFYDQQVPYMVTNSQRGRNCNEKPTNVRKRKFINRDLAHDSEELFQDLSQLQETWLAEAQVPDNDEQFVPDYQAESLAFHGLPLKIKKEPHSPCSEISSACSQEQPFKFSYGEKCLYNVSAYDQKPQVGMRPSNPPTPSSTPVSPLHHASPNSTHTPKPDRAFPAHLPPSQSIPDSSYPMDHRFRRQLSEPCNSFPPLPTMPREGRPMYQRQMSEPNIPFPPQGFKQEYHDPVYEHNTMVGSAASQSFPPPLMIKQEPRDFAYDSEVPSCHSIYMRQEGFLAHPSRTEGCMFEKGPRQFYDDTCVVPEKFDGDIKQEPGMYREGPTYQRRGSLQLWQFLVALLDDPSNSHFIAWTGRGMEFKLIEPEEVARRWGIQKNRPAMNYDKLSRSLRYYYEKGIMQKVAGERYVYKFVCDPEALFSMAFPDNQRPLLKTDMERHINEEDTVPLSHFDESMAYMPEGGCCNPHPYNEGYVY
Chain of ELF4 (Q99607 whole entry): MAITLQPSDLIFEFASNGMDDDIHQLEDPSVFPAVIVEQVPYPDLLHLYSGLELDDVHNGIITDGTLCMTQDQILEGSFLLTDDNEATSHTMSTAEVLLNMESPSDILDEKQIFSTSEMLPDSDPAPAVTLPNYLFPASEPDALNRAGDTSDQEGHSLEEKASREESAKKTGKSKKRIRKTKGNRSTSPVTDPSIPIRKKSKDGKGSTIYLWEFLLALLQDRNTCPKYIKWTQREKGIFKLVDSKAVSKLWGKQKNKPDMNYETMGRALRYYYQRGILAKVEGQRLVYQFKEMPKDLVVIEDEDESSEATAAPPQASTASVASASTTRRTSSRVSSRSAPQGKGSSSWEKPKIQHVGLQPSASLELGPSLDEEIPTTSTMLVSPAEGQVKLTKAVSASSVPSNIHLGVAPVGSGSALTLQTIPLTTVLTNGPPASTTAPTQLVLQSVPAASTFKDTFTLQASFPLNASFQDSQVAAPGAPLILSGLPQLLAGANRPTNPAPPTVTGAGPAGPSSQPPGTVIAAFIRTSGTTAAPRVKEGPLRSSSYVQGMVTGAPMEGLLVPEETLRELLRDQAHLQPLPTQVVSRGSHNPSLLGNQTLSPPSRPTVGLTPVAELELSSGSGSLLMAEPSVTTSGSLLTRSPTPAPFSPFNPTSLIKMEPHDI

For the sequence CGTTTT, the binding signal in assay [1] was 1.19 fold enrichment (6-mer frequency, TF over GST control); in assay [2], 1.21 fold enrichment (6-mer frequency, TF over GST control); in [3] it was 1.12 fold enrichment (6-mer frequency, TF over GST control); in assay [4], 1.29 fold enrichment (6-mer frequency, TF over GST control); in assay [5] it was 1.16 fold enrichment (6-mer frequency, TF over GST control); in [6], 1.22 fold enrichment (6-mer frequency, TF over GST control). In addition, the binding signal is 1.35 fold enrichment (6-mer frequency, TF over GST control) in [7]; 1.08 fold enrichment (6-mer frequency, TF over GST control) in assay [8]; 1.04 fold enrichment (6-mer frequency, TF over GST control) in assay [9]; 1.17 fold enrichment (6-mer frequency, TF over GST control) in assay [10]; 1.15 fold enrichment (6-mer frequency, TF over GST control) in assay [11]; 1.29 fold enrichment (6-mer frequency, TF over GST control) in assay [12]. For the same sequence, the binding signal in assay [13] is 1.16 fold enrichment (6-mer frequency, TF over GST control); in assay [14], 1.14 fold enrichment (6-mer frequency, TF over GST control); in [15] it was 1.25 fold enrichment (6-mer frequency, TF over GST control); in assay [16], 1.14 fold enrichment (6-mer frequency, TF over GST control); in assay [17], 1.21 fold enrichment (6-mer frequency, TF over GST control); in assay [18], 1.24 fold enrichment (6-mer frequency, TF over GST control).
